Results from PubChem BioAssay AID588342 (National Center for Advancing Translational Sciences (NCATS), 2011).
Screen size: about 360,000 compounds; about 25,000 (6.9%) were called active. Not shown: some 9% with an inconclusive outcome. This excerpt belongs to a sample that is enriched for actives. A number with no mark means an inactive call. Calls come from the whole dose curve; as a rule, active = well fitted inhibition curve with a large enough effect; inconclusive = small, poorly fitted or top-dose-only effect; inactive = flat fitted curve, though single readings scatter.

Target: Luciferin 4-monooxygenase (Photinus pyralis) (UniProt P08659)
Test: qHTS profiling assay for firefly luciferase inhibitor/activator using purifed enzyme and Km concentrations of substrates (counterscreen for miR-21 project); note: nearly all actives have a fitted effect of over 55% in size;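 for activity change, negative = inhibition: plate controls were vehicle for no effect and reference inhibitor for full effect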
Details: purified FLuc, luminescence inhibition; series mostly up to 57.5 µM; activity change, negative = inhibition: at the top concentration
Procedure, shortened: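 Purified P. pyralis luciferase, 10 nM final, with Km-level 10 uM D-luciferin and 10 uM ATP in 50 mM Tris acetate pH 7.5, 10 mM Mg acetate, 0.01% Tween-20, 0.05% BSA; 6-point qHTS titration about 60 µM downward; luminescence read.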
Potency is the fitted concentration of half-maximal effect.

Luciferin 4-monooxygenase (Photinus pyralis), sequence (P08659 whole entry, looked up): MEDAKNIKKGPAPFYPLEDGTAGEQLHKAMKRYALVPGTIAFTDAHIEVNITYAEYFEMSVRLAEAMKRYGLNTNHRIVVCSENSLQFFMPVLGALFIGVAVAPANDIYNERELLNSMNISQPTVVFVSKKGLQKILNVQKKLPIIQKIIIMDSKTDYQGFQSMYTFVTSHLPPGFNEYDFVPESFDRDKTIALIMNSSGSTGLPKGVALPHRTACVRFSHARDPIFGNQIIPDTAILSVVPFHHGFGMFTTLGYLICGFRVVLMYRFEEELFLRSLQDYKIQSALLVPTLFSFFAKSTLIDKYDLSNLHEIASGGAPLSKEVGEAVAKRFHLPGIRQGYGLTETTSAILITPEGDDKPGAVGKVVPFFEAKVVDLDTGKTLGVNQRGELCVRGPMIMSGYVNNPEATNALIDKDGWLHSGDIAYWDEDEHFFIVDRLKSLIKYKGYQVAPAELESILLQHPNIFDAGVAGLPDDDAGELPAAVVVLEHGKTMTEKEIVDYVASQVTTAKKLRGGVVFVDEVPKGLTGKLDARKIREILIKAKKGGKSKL

Going from `CCN(CC)c1ccc(NC(=O)CN2CCN(CC(=O)Nc3ccc(Cl)cc3)CC2)cc1` to `COc1ccc(NC(C)=O)cc1NC(=O)CN1CCN(c2ccc(F)cc2)CC1`, the “activity change, negative = inhibition” value rises from -6.9% to 1.43%.

Compared with `COc1cccc(C(=O)Nc2cccnc2)c1OC`, `Cc1cccc(NC(=O)c2cccnc2Cl)n1` is higher in “activity change, negative = inhibition” value: -16.4% for the first, 2.18% for the second.

Going from `COc1ccc(/C(C)=N\NC(=O)c2ccc(-c3ccccc3)cc2)c(F)c1` to `COc1ccc(N(CC(=O)Nc2cccc3ccccc23)S(C)(=O)=O)c(OC)c1`, the “activity change, negative = inhibition” value falls from 1.48% to -3.27%.

Compared with `Cc1cc(C)cc(NC(=O)Cn2nc(N3CCN(c4ccccc4)CC3)ccc2=O)c1`, `Cc1ccccc1OCC(=O)Nc1ccc(N2CCN(C(=O)C(C)C)CC2)c(Cl)c1` is higher in “activity change, negative = inhibition” value: -14.4% for the first, 4.38% for the second.

Going from `CCC1CN(S(=O)(=O)c2cc(-c3cc(C)no3)ccc2C)c2cc(C)ccc2O1` (configuration not stated) to `CCn1c2ccccc2c2cc(NC(=O)COc3ccc(C)cc3C)ccc21`, the “activity change, negative = inhibition” value falls from -4.43% to -11.2%.

Going from `CS(=O)(=O)Nc1ccc(C(=O)N2CCCC2)cc1` to `Cc1c(Cl)cccc1NC(=O)NCCCN1CCCC1=O`, the “activity change, negative = inhibition” value falls from 1.38% to -0.71%.

Going from `Cc1ccc(C)n1-c1nnc(N2CCC(C(=O)NCc3ccc(F)cc3)CC2)s1` to `CCOc1ccccc1CNC(=O)c1ccc(-n2c(C)cc3c2CCC(C)C3)cc1` (configuration not stated), the “activity change, negative = inhibition” value rises from -3.4% to 4.62%.

First: Cn1c(=O)c2c(SCC(=O)N3CCc4ccccc43)nc(-c3ccc(Cl)cc3)nc2n(C)c1=O
Second: Cn1c(=O)c2c(n(Cc3ccccc3)c1=O)NC(=O)C2CC(=O)N1CCc2ccccc2C1 (configuration not stated)
The “activity change, negative = inhibition” value of the first is higher: 0.741% for the first, 0.136% for the second.

Going from `Cc1ccc(S(=O)(=O)NC(=O)COc2ccccc2C)cc1` to `COCCNC(=O)COc1ccccc1C`, the “activity change, negative = inhibition” value rises from -1.45% to -1.43%.

Going from `Cc1ccc(OCC(=O)Nc2ccc(NC(=O)c3cccs3)cc2)c(C)c1` to `CCOc1ccc(NC(=O)c2cc3c(=O)n(Cc4cccs4)ccc3nc2C)cc1`, the “activity change, negative = inhibition” value falls from -0.406% to -9.25%.

Going from `CCN(CC)S(=O)(=O)c1ccc(C)c(NC(=O)COc2ccc(Br)cc2Cl)c1` to `CCOc1ccccc1NC(=O)Cn1nnc(C(=O)Nc2ccc(C)c(C)c2)c1N`, the “activity change, negative = inhibition” value falls from 3.98% to -8.7%.

Going from `Cc1cccc(NC(=O)c2ccccc2NC(=O)C(C)(C)C)n1` to `CC(=O)Nc1cccc2c1[n+]([O-])c(C)c(C)[n+]2[O-]`, the “activity change, negative = inhibition” value falls from 12.6% to -0.147%.

Compared with `Cc1nc(C)c2c(c1C(F)(F)F)-c1ccccc1C2(F)F`, `CCN(CC)C(=O)CSC1c2ccccc2C(=O)N1c1ccccc1` (configuration not stated) is lower in “activity change, negative = inhibition” value: -3.1% for the first, -6.61% for the second.

First: COc1cccc(NC(=O)CSc2cc(=O)n(C)c3ccc(Cl)cc23)c1
Second: COc1ccc2c(c1)c(=O)c(S(=O)(=O)c1ccc(F)cc1)cn2CC(=O)Nc1ccc(C)cc1C
The “activity change, negative = inhibition” value of the first is higher: 0.0415% for the first, -2.97% for the second.

Compared with `CCC1(CC)NC(=O)N(CC(=O)OCC(=O)c2cc(C)c(C)cc2C)C1=O`, `CCOC(=O)c1c(C)[nH]c(CCC(=O)NCCCN2CCN(c3cc(C)ccc3C)CC2)c1C` is lower in “activity change, negative = inhibition” value: 2.66% for the first, 1.17% for the second.

First: Cc1ccc(CCCOC(=O)C[N+]2(C)CCCC2)cc1
Second: CCOCc1nnc(NC(=O)CSc2ccc(C)cc2)s1
The “activity change, negative = inhibition” value of the first is higher: 4.94% for the first, 2.73% for the second.

Going from `CSc1nnc(NC(=O)c2nc(S(=O)(=O)Cc3ccc(C)cc3)ncc2Cl)s1` to `COC(=O)CSc1nnc(NC(=O)CCc2ccccc2)s1`, the “activity change, negative = inhibition” value falls from 3.37% to 2.62%.

First: O=C(/C=C/c1ccccc1)Nc1nnc(SCC(=O)c2ccc3ccccc3c2)s1
Second: COc1ccccc1CNC(=O)c1ccc(CS(=O)c2ccccc2Cl)o1 (configuration not stated)
The “activity change, negative = inhibition” value of the first is lower: -11.5% for the first, 6.69% for the second.

First: O=C(Nc1nnc(CCN2CCCCC2)s1)c1cccc(Cl)c1
Second: CCCCCn1c(=O)[nH]c2cc(C(=O)Nc3cc(C)cc(C)c3)ccc2c1=O
The “activity change, negative = inhibition” value of the first is lower: -2.89% for the first, 2.7% for the second.

First: COc1ccc(OC)c(-n2nnc(-c3nc(-c4cc(OC)c(OC)c(OC)c4)no3)c2C)c1
Second: COc1ccc(-c2cc(-c3nc(-c4cc(OC)c(OC)c(OC)c4)no3)[nH]n2)c(OC)c1
The “activity change, negative = inhibition” value of the first is lower: -1.25% for the first, 4.6% for the second.

With `COc1cccc(C(=O)N/N=C(\C)c2cccc(NC(=O)c3ccc(F)cc3)c2)c1OC` the Potency was 13.5 µM (active).
For `Cc1c(Cl)cccc1NC(=O)Nc1ccc(C(=O)N2CCCC2)cc1`, the Potency was 5.36 µM (active).
With `Cc1cccc(NC(=O)c2ccc3ccccc3n2)n1` the Potency was 6.01 µM (active).
With `Cc1cccc(NC(=O)COc2ccccc2C)n1` the Potency was 13.5 µM (active).
With `Cc1cccc(NC(=O)COc2ccc(Br)cc2C)n1` the Potency was 3.38 µM (active).
For `Cc1ccccc1OCC(=O)Nc1ccc2c(c1)ncn2C`, the Potency was 21.3 µM (active).
For `CCSc1nnc(NC(=O)c2ccc(C)cc2)s1`, the Potency was 2.69 µM (active).
With `NC(=O)CSc1nnc(NC(=O)c2ccc3ccccc3c2)s1` the Potency was 2.39 µM (active).
In the case of `NC(=O)CSc1nnc(NC(=O)c2ccc(Br)o2)s1`, the Potency is reported as 16.9 µM (active).
`COc1ccc(-c2noc(-c3cccc(OC)c3OC)n2)cc1OC` was tested, and the Potency was 2.39 µM (active).
`COc1cc(CO)ccc1OCC(=O)Nc1cccc2ccccc12` was tested, and the Potency was 10.7 µM (active).

With `Cc1ccc(C(=O)Nc2nnc(-c3ccncc3)s2)o1` the activity change, negative = inhibition was -0.508% [at 2.3 µM].
